Assay outcomes from PubChem.
Only some compounds are listed: those with a hit (about 12% of all), similar ones and a draw of the others.
Shiga inhibitor = A qHTS for Small Molecule Inhibitors of Shiga Toxin; Vero cells, Shiga toxin protein synthesis inhibition reporter; 9.2% of 290,000 active; inhibition, % at 38.7 µM; in the data active means inhibition mostly above about 28%, no sharp cut-off; inactive means mostly below about 43%; further: 0% is about no effect
NS1 function inh = qHTS Assay for Inhibitors of Influenza NS1 Protein Function. Potency, µM (series often up to 46.1 µM), without a hit: at the top dose activity, positive = more growth. 0.4% of 270,000 active; further: potency means the concentration at half of the fitted maximal effect; actives are rising curves; nearly all actives have a fitted effect of over 50% in size
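Recovery from NS1-induced slow growth read by OD600 in budding yeast switched to galactose assay medium (pH 6.0, -URA) at 1:100 dilution. Compound 23 nl per well; the matching strain lacking NS1 serves as control.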
CHX counter = Cycloheximide Counterscreen for Small Molecule Inhibitors of Shiga Toxin | 12% of 300,000 active | max response, % | cell reporter, cycloheximide protein synthesis inhibition counterscreen; in the data active means max response mostly above about 13%, no sharp cut-off; inactive means mostly below about 14%; further: read at 38.3 µM for the half of the compounds with a filed dose; 0% is about no effect
SARS PLpro yeast = qHTS of Yeast-based Assay for SARS-CoV PLP. Potency, µM (highest dose often 32.9 µM), for the others: top-dose activity, positive = growth rescue, hits mostly activators. 0.19% of 330,000 active. AID 485353, 2010. S. cerevisiae expressing SARS-CoV PLpro, growth rescue; further: potency means the concentration at half of the fitted maximal effect; 0% is about no effect; nearly all actives have a fitted effect of over 55% in size
* hit, by the source's call; ? = inconclusive; / = no result given; + = active, no number. Unless noted, the call rests on the fitted dose curve.

SMILES	Shiga inhibitor	NS1 function inh	CHX counter	SARS PLpro yeast
NC(=O)c1c(NC(=O)c2ccc([N+](=O)[O-])o2)sc2c1CCCC2	13	-16%	10	-12%
Cc1cccc(C(=O)Oc2cccc3c(O)cccc23)c1	-3	-68%	-2	-19%
COc1ccc(-c2nnc(SCc3nc4ccccc4c(=O)[nH]3)o2)cc1	63*	-3%	41*	0%
COCCNC(=O)c1cc2sc3ccccc3c2s1	89*	-55%	58*	-15%
COc1ccc(-c2cc(=O)c3cc(OC)ccc3o2)cc1	66*	-6%	55	-2%
COc1cc(OC)c(NC(=O)C2CCN(S(=O)(=O)c3ccc4c(c3)CC(C)N4C(C)=O)CC2)cc1Cl (stereo not drawn)	-4	7%	17*	9%
Cc1cc(F)ccc1S(=O)(=O)N1CCC2(CC1)OCCN2S(=O)(=O)c1cccs1	/	/	/	-1%
COc1ccc(CCN(C)C(=O)CN2C(=O)NC3(CCCCC3C)C2=O)cc1OC (stereo not drawn)	/	/	/	0%
O=C(O)CN(C1CCCCC1)S(=O)(=O)c1ccc(F)cc1	-22	/	1	2%
CCCN1CCN(C(=O)C(C)n2nc(C)c3sc4ccccc4c3c2=O)CC1 (stereo not drawn)	-7	0%	-3	15%
CCSC1=N/C(=C/c2ccsc2)C(=O)N1c1ccccc1	-9	-1%	-2	-22%
COc1ncccc1-c1nnn(-c2ccc(Cl)nc2)n1	42	-6%	20*	12%
COCn1c(COc2ccc3ccccc3c2)nc2ccccc21	77*	-39%	22*	-35%
CCN(CC)CCNC(=O)c1ccc(NC(=O)c2cccc(-n3cnnn3)c2)cc1	/	/	/	-2%
Cc1ccc(OCC(=O)Nc2ccc(-c3nc4ccc(C)cc4o3)cc2)cc1	80*	/	34*	/
COC(=O)c1ccc(C(=O)N2CCCC(CNC(=O)c3ccccc3Cl)C2)cc1 (stereo not drawn)	69	2%	13*	1%
CC(C)Cc1nc(SCC(=O)N2CCCC2)c2c(=O)n(C)c(=O)n(C)c2n1	-3	-2%	-1	?
COc1ccc(-c2nnn(Cc3ccccc3F)n2)cc1	96*	-2%	49*	-22%
CC(C)(C)c1ccc(C(=O)Nc2cccc([N+](=O)[O-])c2)cc1	96*	-15%	86*	-51%
O=C(O)c1cc2nccc(-c3ccc(F)cc3)n2n1	-4	3%	3	2%
CC(C)c1ccc(/C=C/C(=O)CCC(=O)O)cc1	57	/	43*	-5%
O=C(Nc1ccccc1Cl)OC1CCCCC1	100*	-2%	22	-2%
CCCCN1C(=O)C(=O)N(c2ccccc2)C1=S	+	-28%	67*	19%
Cc1nnc(NC(=O)c2oc3ccccc3c2C)s1	90*	-11%	36*	-3%
COc1ccc(-c2oc3ccccc3c2C(=O)OCc2ccc([N+](=O)[O-])cc2)cc1	-4	5%	1	0%
SMILES	Shiga inhibitor	NS1 function inh	CHX counter	SARS PLpro yeast
Cc1cc(CN(C)C(=O)c2cc(COc3ccc(F)cc3Cl)on2)n[nH]1	117*	2%	33*	-1%
COc1cccc(C(=O)CSc2nccn2C)c1	97*	11%	31*	1%
O=C(Cn1nc(C(F)(F)F)c2c1CCC2)NCc1ccc(Cl)cc1	3	1%	-2	18%
Cc1nnc(NC(=O)c2cc(S(=O)(=O)N(C)C)ccc2N2CCCC2)s1	/	/	/	0%
NC1=NC2(CCCCC2)n2c(nc3ccccc32)N1	-3	5%	10	1%
Cc1ccccc1NC(=O)c1nc(S(C)(=O)=O)ncc1Cl	48*	-54%	42*	-18%
COc1ccc(NC(=O)c2ccc3c(c2)OCCO3)cc1OC	62*	0%	22*	0%
CSc1oc(-c2ccc(F)cc2)nc1S(=O)(=O)c1ccccc1	-24	-1%	19*	20%
O=C(NCc1ccccc1)Nc1cccn(Cc2ccccc2)c1=O	-4	3%	13	13%
Cc1ccc(O)c(NC(=O)c2cccc(NC(=O)c3ccco3)c2)c1	58*	-21%	30*	-1%
CC(=O)c1cccc(Nc2nc(-c3cccc([N+](=O)[O-])c3)cs2)c1	103*	-20%	38*	-33%
NC(=O)c1ccccc1NC(=O)/C=C/C(=O)O	53*	-7%	35*	1%
O=C1c2ccccc2C(=O)c2c1cccc2N1CCOCC1	79*	-101%	27*	2%
NC(=O)NNC1=Nc2cccc3cccc1c23	56	-2%	11	1%
